31 molecules from ChEMBL document CHEMBL1157539, “Thousands of chemical starting points for antimalarial lead identification” (Nature, 2010) can be followed below.

SMILES strings stand for the structures.

Holding throughout (type): functional
Test [1] concerns Plasmodium falciparum. Kind of test: GSK_TCMDC: Inhibition of Plasmodium falciparum 3D7 in whole red blood cells, using parasite LDH activity as an index of growth. Test compounds present at 2uM.
Test [2] has as its system Plasmodium falciparum. Kind of test: GSK_TCMDC: Inhibition of Plasmodium falciparum Dd2 in whole red blood cells, using parasite LDH activity as an index of growth. Test compounds present at 2uM.
The subject of another test is HepG2. Briefly: GSK_TCMDC: Percent inhibition of human HepG2 cell line. Test compounds present at 10uM.

The term Inhibition denotes the percentage by which the read-out fell short of the control. A higher Inhibition goes with a strong effect. As for `O=C(O)c1ccc(-c2cnc3ccc(NC4CCC(O)CC4)nn23)cc1` (stereo not drawn), the Inhibition in the test on Plasmodium falciparum [1] was determined as 98%; with Plasmodium falciparum [2], 90%; in the test with HepG2, 9%.

Consider `CC(=O)Nc1cccc(CNCc2ccc(-c3cnc(N4CCCC(C)(C)C4)nc3)cc2)c1.O=CO`, for which the Inhibition in the test on Plasmodium falciparum [1] was determined as 93%; in the test with Plasmodium falciparum [2] it was 75%; in the test on HepG2 it was 10%.

For `COc1cc2c(cc1C(F)(F)F)N(C(=O)Nc1cc(F)cc(-c3cccnn3)c1)CC2`, the figures for the Inhibition with Plasmodium falciparum [1], in the test with Plasmodium falciparum [2] and in the test with HepG2 were 90%, 34% and 21%, respectively.

In the case of `CCCC[C@H](NC(=O)OC(C)(C)C)C(=O)Nc1ccc(Cc2ccc(NC(=O)[C@H](CCCC)NC(=O)OC(C)(C)C)cc2)cc1`, the values for the Inhibition in the test with Plasmodium falciparum [1], in the test on Plasmodium falciparum [2] and in the test on HepG2 were 95%, 71% and 5%, respectively.

For the molecule `O=C(Nc1ccc(Cl)cc1)c1cccc(S(=O)(=O)NC2CCN(CC3CCCCC3)C2)c1.O=C(O)C(F)(F)F` (stereo not drawn), the Inhibition in the test on Plasmodium falciparum [1] is 90%; in the test on Plasmodium falciparum [2] it was 41%; with HepG2 it was 80%.

For `Nc1cccc(CNCc2cccc(-c3cccc(-c4nc5cc(C(F)(F)F)ccc5[nH]4)c3)c2)c1.O=C(O)C(F)(F)F`, the Inhibition was 100% in the test on Plasmodium falciparum [1], 96% with Plasmodium falciparum [2] and 8% with HepG2.

In the case of `Oc1ccc2[nH]cc(C3CCN(CCC(c4ccccc4)c4ccccc4)CC3)c2c1`, the figures for the Inhibition in the test on Plasmodium falciparum [1], in the test with Plasmodium falciparum [2] and in the test with HepG2 were 90%, 42% and 27%, respectively.

Take `CC(C)N1CCN(c2ccc(OCCCCN3CCN(c4cccc(Cl)c4Cl)CC3)cc2Cl)CC1.Cl`: the Inhibition in the test on Plasmodium falciparum [1] is 89%; in the test on Plasmodium falciparum [2] it was 34%; in the test with HepG2 it was 63%.

On to `CS(=O)(=O)c1ccc(CNCc2cccc(-c3cccc(-c4nc5ccccc5[nH]4)c3)c2)cc1.O=C(O)C(F)(F)F`, for which the Inhibition in the test with Plasmodium falciparum [1] stood at 100%; in the test on Plasmodium falciparum [2], 47%; with HepG2 it was 3%.

With `Oc1cccc(-c2nc3cc(C4=NC5CCCCC5N4)ccc3[nH]2)c1` (stereo not drawn), the Inhibition stood at 94% in the test on Plasmodium falciparum [1], 99% with Plasmodium falciparum [2] and 3% with HepG2.

Consider `CN1CCCN(Cc2cccc(-c3cccc(NS(=O)(=O)c4cccc5cccnc45)c3)c2)CC1.O=C(O)C(F)(F)F`, for which the Inhibition with Plasmodium falciparum [1] came to 97%; in the test with Plasmodium falciparum [2], 74%; in the test on HepG2 it was 21%.

As to `O=C(NCCCc1ccccc1)c1csc(C2CCCN(C(=O)c3ccc(O)c(-c4ccccc4)c3)C2)n1` (stereo not drawn), the figures for the Inhibition in the test with Plasmodium falciparum [1], with Plasmodium falciparum [2] and in the test on HepG2 were 97%, 97% and 5%, respectively.

Regarding `CC(C)Cc1nc(N)nc(N)c1-c1ccc(Cl)cc1`, the Inhibition in the test on Plasmodium falciparum [1] was found to be 96%; with Plasmodium falciparum [2], 3%; with HepG2, 5%.

Turning to `FC(F)(F)c1ccc2[nH]ccc(=NN=CC=Cc3ccccc3)c2c1`, the Inhibition is given as 82% with Plasmodium falciparum [1], 9% with Plasmodium falciparum [2] and 0% in the test with HepG2.

`COc1ccc(CNC(=O)c2cnc3c(O)cccc3c2Nc2cccc(NC(=O)c3ccc(F)cc3)c2)cc1.O=C(O)C(F)(F)F`: the Inhibition with Plasmodium falciparum [1] came out at 91%; in the test on Plasmodium falciparum [2], 65%; with HepG2 it was 50%.

`CCCOc1ccc(CCNCCCCNCCc2ccc(OCCC)c3ccccc23)c2ccccc12.CS(=O)(=O)O`: the figures for the Inhibition in the test with Plasmodium falciparum [1], with Plasmodium falciparum [2] and in the test with HepG2 were 93%, 52% and 100%, respectively.

For the molecule `Cn1cnc(CCNC(=O)c2ccc(-c3cccc(-c4nc5cc(C(F)(F)F)ccc5[nH]4)c3)cc2)c1`, the Inhibition in the test on Plasmodium falciparum [1] was found to be 100%; in the test with Plasmodium falciparum [2], 93%; in the test on HepG2, 25%.

On to `COCCSc1nc2scc(C)c2c(=O)n1Cc1cccc(OC)c1`, for which the Inhibition came out at 92% in the test with Plasmodium falciparum [1], 33% with Plasmodium falciparum [2] and 0% in the test on HepG2.

Turning to `O=C(Nc1cccc(CN2CCCN(Cc3cccc(O)c3)CC2)c1)c1ccc(-c2ccccc2)cc1.O=C(O)C(F)(F)F`, the Inhibition was 100% in the test on Plasmodium falciparum [1], 66% with Plasmodium falciparum [2] and 28% in the test with HepG2.

Turning to `CN1CCC(c2c[nH]c3ccc(NC(=O)Nc4ccc(-c5ccncc5)cc4Cl)cc23)CC1`, the results for the Inhibition in the test with Plasmodium falciparum [1], in the test on Plasmodium falciparum [2] and with HepG2 were 100%, 7% and 31%, respectively.

In the case of `Cc1cccc2nc(-c3cccc(-c4ccc(NC(=O)Nc5ccc(F)c(F)c5F)cc4)c3)[nH]c12`, the results for the Inhibition in the test on Plasmodium falciparum [1], in the test with Plasmodium falciparum [2] and with HepG2 were 100%, 100% and 61%, respectively.

For the molecule `Nc1nc(N)c2c(Cc3ccccc3)cccc2n1`, the Inhibition in the test on Plasmodium falciparum [1] amounted to 94%; in the test with Plasmodium falciparum [2], 3%; with HepG2, 68%.

As to `CC(=O)Nc1nc(N)c2c(ccc3c2ccn3CC(C)C)n1`, the figures for the Inhibition in the test on Plasmodium falciparum [1], in the test with Plasmodium falciparum [2] and in the test with HepG2 were 94%, 78% and 66%, respectively.

Take `Nc1nc(N)c2c(ccn2Cc2cc3c(cc2Cl)OCO3)n1`: the figures for the Inhibition in the test on Plasmodium falciparum [1], in the test with Plasmodium falciparum [2] and in the test on HepG2 were 98%, 11% and 67%, respectively.

For `CCc1cn2c3c(cc(C(=O)N[C@@H](Cc4cc(F)cc(F)c4)[C@H](O)CNC4CCOCC4)cc13)N(C)S(=O)(=O)CC2.O=CO`, the Inhibition in the test on Plasmodium falciparum [1] was determined as 98%; in the test on Plasmodium falciparum [2], 98%; in the test on HepG2, 1%.

As to `COc1cc(NC(=O)/C=C/c2cc(F)cc(F)c2F)cc(OCCN2CCN(CCN3CCOCC3)CC2)c1.O=C(O)C(=O)O`, the Inhibition is given as 100% in the test on Plasmodium falciparum [1], 94% in the test with Plasmodium falciparum [2] and 21% in the test on HepG2.

Consider `COC(=O)Nc1nc2cc3c(cc2s1)OCCO3`, for which the Inhibition worked out at 99% with Plasmodium falciparum [1], 0% in the test with Plasmodium falciparum [2] and 0% in the test with HepG2.

With `COc1c(C2CCN(CCCCNC(=O)c3ccc(-c4ccc(Cl)cc4)cc3)CC2)ccc2c1C(C)(C)CCC2(C)C`, the Inhibition with Plasmodium falciparum [1] is on record as 95%; in the test with Plasmodium falciparum [2], 42%; with HepG2, 94%.

Take `Cc1ccc(CCNCC(O)c2cccc(C(F)(F)F)c2)cc1.Cl` (stereo not drawn): the figures for the Inhibition in the test with Plasmodium falciparum [1], with Plasmodium falciparum [2] and with HepG2 were 94%, 83% and 0%, respectively.

Turning to `CC(C)NC(=O)c1cccc(-c2ccc(OCCN3CCCC3c3cc4ccccc4[nH]3)cc2)c1` (stereo not drawn), the figures for the Inhibition in the test on Plasmodium falciparum [1], in the test with Plasmodium falciparum [2] and in the test on HepG2 were 100%, 34% and 25%, respectively.

As to `Br.CCCCCCCNCCNc1cc(C)nc2ccccc12`, the Inhibition in the test on Plasmodium falciparum [1] worked out at 100%; in the test on Plasmodium falciparum [2] it was 99%; in the test with HepG2, 58%.
